From PubChem
The list is not random: actives were taken first. Their share in the collection is about 5.4%.
CSC inhib = cancer stem cell inhibition; cancer stem cell-like cells viability, luminescence; inhibition, % at 7.5 µM; actives 1.1% (n = 300,000); AID 2717; in the data active = inhibition above about 75%; inconclusive = no clear call, values can overlap the other calls; tested in HMLE shEcad cells
Calb FLC = affects C. albicans growth with fluconazole. actives 0.57% (n = 300,000). C. albicans CaCi-2 (fluconazole-resistant clinical isolate) + fluconazole, Alamar Blue growth, 48 h. AID 1979. growth inhibition, % (concentration not given with the values);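 active = growth inhibition above about 58% in most replicates, limit read from the data, passing the limit was not always enough; inconclusive = exactly half the replicates above a set limit; inactive = most replicates below a set limit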;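 note: all wells also contain fluconazole at 8 µg/ml as a sub-toxic cotreatment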
Mdm2 MdmX PPI = disrupts the human Mdm2-MdmX interaction; inhibition, % at 8 µM; SaOS-2 split-luciferase Mdm2/MdmX complementation, luminescence; AID 485346; O15151+Q00987; actives 3% (n = 330,000);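 active = inhibition of at least 50% at 8 µM in the primary screen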
Target sequence (O15151 whole entry, looked up): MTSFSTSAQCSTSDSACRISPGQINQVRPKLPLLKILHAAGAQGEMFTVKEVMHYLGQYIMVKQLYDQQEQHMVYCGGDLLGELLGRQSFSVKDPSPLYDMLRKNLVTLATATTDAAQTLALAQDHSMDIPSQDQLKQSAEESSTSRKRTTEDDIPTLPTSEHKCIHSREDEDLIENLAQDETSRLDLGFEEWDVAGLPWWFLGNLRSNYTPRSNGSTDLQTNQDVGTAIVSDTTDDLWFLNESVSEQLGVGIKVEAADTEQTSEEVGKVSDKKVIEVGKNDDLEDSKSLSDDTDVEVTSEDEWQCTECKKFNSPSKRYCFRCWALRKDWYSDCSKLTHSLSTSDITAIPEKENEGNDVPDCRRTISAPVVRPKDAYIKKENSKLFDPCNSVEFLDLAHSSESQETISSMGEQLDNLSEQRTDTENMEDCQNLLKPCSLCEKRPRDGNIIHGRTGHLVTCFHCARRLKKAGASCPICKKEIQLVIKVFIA
Target sequence (Q00987 whole entry, looked up): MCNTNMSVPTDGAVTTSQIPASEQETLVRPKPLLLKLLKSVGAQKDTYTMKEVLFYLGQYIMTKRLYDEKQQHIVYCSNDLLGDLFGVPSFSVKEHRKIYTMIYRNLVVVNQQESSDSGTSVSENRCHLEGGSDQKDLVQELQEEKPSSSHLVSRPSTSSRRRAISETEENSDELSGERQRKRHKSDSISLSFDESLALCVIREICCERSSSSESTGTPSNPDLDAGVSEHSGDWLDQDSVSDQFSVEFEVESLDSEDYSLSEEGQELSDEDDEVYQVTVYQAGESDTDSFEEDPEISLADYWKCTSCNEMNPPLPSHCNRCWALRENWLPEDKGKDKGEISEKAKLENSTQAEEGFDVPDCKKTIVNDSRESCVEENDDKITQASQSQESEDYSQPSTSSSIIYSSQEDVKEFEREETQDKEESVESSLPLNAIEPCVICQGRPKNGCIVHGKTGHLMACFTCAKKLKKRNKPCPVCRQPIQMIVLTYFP
Beta apoptosis = blocks beta cell apoptosis | AID 435005 | protection from apoptosis, % (no concentration beside the values) | INS-1E cytokine-induced death, ATP luminescence, 48 h; percent of positive-control rescue, neutral wells zero | actives 0.8% (n = 300,000);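 active = Every replicate reaches about 75%, or at least half do and their mean reaches it too, limit read from the data; inconclusive = At least half of replicates reach the limit but their mean does not; inactive = Under half of replicates reach the limit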;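 note: higher means more ATP so stronger rescue from cytokine killing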
MPTP block = permeability transition pore inhibition; isolated mouse mitochondria, Ca2+ swelling absorbance, 30 min; inhibition, % at 10 µM; actives 1.4% (n = 360,000); AID 602449;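 active = inhibition of 50% or more, scaled per plate between neutral and stimulator controls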
SKKanGAS inh = inhibitors of SKKanGAS S. pyogenes growth in kanamycin (SK-promoter or general growth effect); BacTiter-Glo, 6 h; AID 1662; actives 1.3% (n = 300,000); inhibition, % at 7.5 µM;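 active = mean replicate score, as percent of positive control median, at least 50; inconclusive = mean below 50 but one replicate at or above 50; inactive = mean and every replicate below 50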;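 note: strain carries kanamycin resistance gene driven by streptokinase promoter and grows in 40 µg/ml kanamycin; loss of luminescence reflects streptokinase promoter inhibition or plain growth inhibition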
MPTP counter = Rhodamine 123 counter-screen of mitochondrial pore hits; isolated mitochondria, membrane potential, Rhodamine 123 fluorescence; actives 78% (n = 5,000); shares compounds with MPTP block; inhibition, % at 10 µM; AID 624504; in the data active = inhibition above about 22%
MPTP abs DR = dose response confirmation of mitochondrial permeability transition pore inhibitors | isolated mitochondria swelling, absorbance | IC50, µM | AID 651561 | shares compounds with MPTP block | actives 58% (n = 780); in the data active = IC50 below about 20 µM
MPTP cs DR = counter-screen for mitochondrial permeability transition pore inhibitors, dose response | shares compounds with MPTP block | IC50, µM | actives 49% (n = 780) | isolated mitochondria counterscreen, fluorescence read-out | AID 651564; in the data active = IC50 below about 80 µM
Large screens that a line does not name were inactive (follow-up assays come after a bar, where shown).

O=C1C=C(N2CCN(C3=CC(=O)CCC3)CC2)CCC1	none
Cc1ccc(SCCc2cc[n+](CC(=O)c3ccccc3)cc2)cc1	none
CCOC(=O)C1(Cc2ccc(OC)cc2)CCN(S(C)(=O)=O)CC1	none
O=C(NC(c1ccc(Cl)cc1)c1c(O)ccc2ccccc12)c1ccccc1 (configuration not stated)	CSC inhib 107.1, Beta apoptosis 98.3, MPTP block 80.3 (no result: Calb FLC, Mdm2 MdmX PPI, SKKanGAS inh) | MPTP counter 58.8
C/C(=N\Nc1ccc(Cl)c(C(=O)O)c1)c1cccc2ccccc12	none
COc1ccc(/C=C/C(=O)OCC(=O)c2c(N)n(C)c(=O)n(C)c2=O)cc1	none (no result: Beta apoptosis)
O=c1oc2c(-c3cccc(F)c3)cc(O)cc2s1	MPTP block 83.9 | MPTP counter 85.4
c1ccc(CNCCCNCCCCNCCCNCc2ccccc2)cc1	MPTP block 84 (no result: CSC inhib, Calb FLC, Mdm2 MdmX PPI, Beta apoptosis, SKKanGAS inh) | MPTP counter inactive | MPTP abs DR 1.4 | MPTP cs DR inactive
CC(C)(C)C1(C)OC(=O)C(=Cc2ccc(OCC(=O)Nc3ccccc3)cc2)C(=O)O1 (configuration not stated)	MPTP block 66.9 | MPTP counter inactive
Cc1ccc(OCCn2c(Br)nc3c2c(=O)n(C)c(=O)n3C)cc1	MPTP block 82.3 | MPTP counter 59.6
COc1cc([N+](=O)[O-])ccc1NC(=S)Nc1cc(C(=O)OC(C)C)cc(C(=O)OC(C)C)c1	MPTP block 92 | MPTP counter 84
COc1ccc(O)c(/C=N/NC(=S)Nc2cccc(S(=O)(=O)N(C)C)c2)c1	CSC inhib 96.9, MPTP block 50.9 (no result: Mdm2 MdmX PPI) | MPTP counter 83.5
CCc1ccc(OCC(=O)Nc2ccc(-c3cc4ccccc4oc3=O)c(OC)c2)cc1	MPTP block 101.1 | MPTP counter 96.5
CN1CCN(C(=O)c2cccc3c(-c4ccc(F)c(F)c4)coc23)CC1	none (no result: CSC inhib, Calb FLC, Mdm2 MdmX PPI, Beta apoptosis, SKKanGAS inh)
Cc1cccc(OCCC(=O)Nc2ccc(F)c(Cl)c2)c1	MPTP block 78 | MPTP counter 79
O=C(Nc1cccc(Cl)c1)c1ccccc1	none (no result: Calb FLC, SKKanGAS inh)
CCc1ccc(OCC(=O)NC(NC(=S)Nc2ccccc2)C(Cl)(Cl)Cl)cc1 (configuration not stated)	MPTP block 80.2 (no result: CSC inhib) | MPTP counter 87.8
Nc1nc(NC(=O)c2ccc(Cl)cc2)nn1-c1ccccc1	MPTP block 81 | MPTP counter 35
CCOC(=O)CC(=O)Nc1ncnc2c1C(c1ccccc1)c1c(ccc3ccccc13)O2 (configuration not stated)	none (no result: CSC inhib, Calb FLC, SKKanGAS inh)
CC[C@@]1(C(=O)OC)N[C@H](CN(C)C(C)=O)[C@@H]2C(=O)N(Cc3ccccc3)C(=O)[C@@H]21	none (no result: CSC inhib, Calb FLC, Beta apoptosis, SKKanGAS inh)
Cc1cc(C)cc(NC(=O)COC(=O)[C@@H](NC(=O)c2ccco2)C(C)C)c1	none
CCc1ccc(OC(C)C(=O)Nc2ccccc2C(=O)N2CCOCC2)cc1 (configuration not stated)	none
Cc1nc2ncnn2c(C)c1CCC(=O)O	none (no result: SKKanGAS inh)
O=C(CSc1nc(-c2ccccc2Cl)ns1)Nc1ccc2c(c1)OCO2	MPTP block 87.0 (no result: Beta apoptosis) | MPTP counter 80.0
COc1ccc(-c2noc(CCCCC(=O)N3CCN(c4cc(C)ccc4C)CC3)n2)cc1	MPTP block 97.0 (no result: CSC inhib, Calb FLC, Beta apoptosis, SKKanGAS inh) | MPTP counter 103.7
COc1ccc(CNC(=O)c2cccc3c(-c4cccnc4)coc23)cc1OC	MPTP block 99 (no result: CSC inhib, Calb FLC, Mdm2 MdmX PPI, Beta apoptosis, SKKanGAS inh) | MPTP counter 100
CCc1cccc(NC(=O)c2cc(S(=O)(=O)N3CCCCC3)ccc2N2CCOCC2)c1	none (no result: CSC inhib, Calb FLC, Mdm2 MdmX PPI, Beta apoptosis, SKKanGAS inh)
COc1cc(/C=C/c2sc3ccccc3[n+]2CCCS(=O)(=O)[O-])ccc1O	MPTP block 56 | MPTP counter inactive
COc1ccc(Cl)cc1NC(=O)CSc1nnc(Cc2ccc(C)cc2)c(=O)[nH]1	MPTP block 63.3 (no result: Beta apoptosis) | MPTP counter 67.2
C[C@H](CO)N1C[C@H](C)[C@@H](CN(C)S(=O)(=O)c2ccccc2)Oc2ccc(NC(=O)c3ccncc3)cc2C1=O	none (no result: Calb FLC, SKKanGAS inh)
Cc1oc(-c2ccc(Cl)cc2)nc1CS(=O)CC(=O)NCCCN1CCN(Cc2ccccc2)CC1 (configuration not stated)	MPTP block 63 | MPTP counter 53
COc1ccc(NC(=O)NC2(C)CCS(=O)(=O)C2)cc1 (configuration not stated)	none (no result: CSC inhib, Beta apoptosis)
CN1CCN(c2ccccc2NC(=O)C(Cc2ccccc2)n2cccc2)CC1 (configuration not stated)	MPTP block 81.3 | MPTP counter inactive | MPTP abs DR inactive | MPTP cs DR inactive
Cc1nn(-c2ccccc2)c(N2CCCC2)c1/C=N/O	MPTP block 50 | MPTP counter inactive | MPTP abs DR inactive | MPTP cs DR inactive
COCCC(=O)N1CCC(Oc2ccc(C(=O)N(C)C(C)c3ccon3)cc2)CC1 (configuration not stated)	none
O=C(COC(=O)/C=C/c1ccc2ccccc2n1)NNC(=O)c1ccc([N+](=O)[O-])cc1	none (no result: CSC inhib, Calb FLC, Beta apoptosis, SKKanGAS inh)
COC(=O)c1ccc(CNCC(O)COc2ccc(-c3ccccc3)cc2)cc1 (configuration not stated)	MPTP block 89 | MPTP counter inactive | MPTP abs DR 8.8 | MPTP cs DR inactive
Cc1cc(OCC(=O)Nc2ccc(CN3CCCCC3)cc2)ccc1Cl	MPTP block 62.7 (no result: Beta apoptosis) | MPTP counter inactive | MPTP abs DR 10.6 | MPTP cs DR 26.4
CCN(CC#CCC(O)(c1ccccc1)C1CCCC1)C(C)C (configuration not stated)	MPTP block 77.7 | MPTP counter inactive | MPTP abs DR inactive | MPTP cs DR inactive
CCCCC(=O)NC(c1ccc([N+](=O)[O-])cc1)c1c(O)ccc2ccccc12 (configuration not stated)	MPTP block 68.7 | MPTP counter 78.5
CCc1ccc(S(=O)(=O)c2n[nH]n3c2nc(=O)c2ccccc23)cc1	none
CN(C)S(=O)(=O)c1cccc(NC(=S)Nc2ccc(Cl)cc2Cl)c1	MPTP block 90.5 | MPTP counter 93.3
O=C(CCS(=O)(=O)Cc1ccc(Cl)cc1)NCCCN1CCN(c2ccccc2F)CC1	MPTP block 57.1 | MPTP counter inactive | MPTP abs DR inactive | MPTP cs DR inactive
CCOC(=O)/C(C#N)=N/Nc1ccc(S(=O)(=O)N2CCc3ccccc32)cc1	MPTP block 89.2 | MPTP counter 88.8
O=C(/C=C/NNC(=O)c1cccc(Br)c1)c1cccc(Br)c1	MPTP block 51 (no result: CSC inhib, Beta apoptosis) | MPTP counter 58
COC(=O)c1cccc(NS(=O)(=O)c2cccs2)c1C	none (no result: Mdm2 MdmX PPI)
CC(C)c1nc(N2CCN(C(=O)c3ccco3)CC2)c(C#N)c2c1COC(C)(C)C2	none (no result: Beta apoptosis)
CC(C)COc1cccc(C(=O)N2CCN(C(=O)c3ccco3)CC2)c1	none (no result: CSC inhib, Calb FLC, SKKanGAS inh)
Cc1ccc(-c2nc(P(=O)(c3ccccc3)c3ccccc3)c(N3CCOCC3)o2)cc1	none
